# In PMC4552634, “A New Set of Chemical Starting Points with Plasmodium falciparum Transmission-Blocking Potential for Antimalarial Drug Discovery” (PLoS ONE, 2015):
# Among all 13,000 compounds or so, about 3,200 (25%) showed an effect of 50% or more. This is one part of the list.
# Tested on: P. falciparum stage V gametocytes
# Parameters: BacTiter-Glo ATP luminescence viability of purified stage V gametocytes in 384-well plates, per cent inhibition versus DMSO
# Settings: 48 h, 5 µM; inhibitor
row,SMILES,% Inhibition [%]
1,CCOc1ccc(C2CCN(CCCCNC(=O)c3ccc(NC(=O)c4ccc(Cl)cc4)cc3)CC2)c(CC)c1 [TCMDC-138357],26.78
2,COc1ccc(CNCc2ccc(-c3ccc(CNCCc4ccccc4)cn3)cc2)cn1 [TCMDC-141647],26.41
3,Cc1oc(-c2cccc(Oc3ccccc3)c2)nc1CN(Cc1cnn(C)c1)C(C)C [TCMDC-124609],-17.42
4,CCCN1CCN(c2cc(NCC)c3c4c(onc24)-c2ccccc2C3=O)CC1 [TCMDC-123898],-28.72
5,CC(NCCc1cccc(Cl)c1)C(O)c1ccc(OCCCCCCOc2ccc(C(O)C(C)NCCc3cccc(Cl)c3)cc2)cc1 (stereo not drawn) [TCMDC-139334],98.69
6,CC(=O)N1N=C(c2ccc(Cl)cc2)Sc2c1nc(-c1ccccc1)n2C(C)=O [TCMDC-124899],80.4
7,Cc1ccc(C)c(NC(=O)Nc2ccc(Nc3nc(C)cc(N4CCOCC4)n3)cc2)c1 [TCMDC-124751],3.565
8,Cc1cc(Br)c(OCCCON2C(N)=NC(N)=NC2(C)C)c(Br)c1 [TCMDC-131365],37.66
9,Cc1ccc(O)cc1Nc1ccnc2ccc(-c3csc(CNCCN4CCOCC4)n3)cc12 [TCMDC-138419],24.32
10,O=C(NCCCN1CCOCC1)c1cccc(Nc2nccc(Nc3ccc(Oc4ccccc4)cc3)n2)c1 [TCMDC-138604],68.84
11,O=C(/C=C/c1ccc(Cl)cc1)Nc1ccc2nc(CN3CCCC3)ccc2c1 [TCMDC-135629],-22.56
12,O=C(Nc1ccc(OC2CCN(Cc3ccc(F)cc3)CC2)cc1)c1cccs1 [TCMDC-133741],27.9
13,Cc1cc(C(=O)Nc2ccc(-c3nc4ccccc4[nH]3)cc2)ccc1[N+](=O)[O-] [TCMDC-123604],62.44
14,Cc1cccc2[nH]c(-c3cccc(-c4cccc(NC(=O)CC5NC(=O)c6ccccc65)c4)c3)nc12 (stereo not drawn) [TCMDC-137093],12.03
15,CC(=O)Nc1ccc(OCCCCN(Cc2ccccc2C(F)(F)F)c2ccc(C#N)c(C(F)(F)F)c2)c(Cl)c1 [TCMDC-132787],69.01
16,CC(Cc1ccc(NS(=O)(=O)c2ccc(CC(C)NCCc3cccc(Cl)c3)cc2)cc1)NCCc1cccc(Cl)c1 (stereo not drawn) [TCMDC-139797],48.75
17,CCC(C)NS(=O)(=O)c1ccc2nc(Nc3cccc(SC)c3)n(C(C)C(C)C)c2c1 (stereo not drawn) [TCMDC-136237],-59.9
18,COc1c(C2CCN(CCCCNC(=O)c3cc(-c4ccc(Cl)cc4)oc3C)CC2)ccc2c1CCCC2 [TCMDC-134696],7.674
19,COc1cccc(C2CCN(CCN3CCC(NC(=O)c4ccc(-c5ccc(Cl)cc5)cc4)CC3)CC2)c1 [TCMDC-138833],-13.87
20,CC(C)(C)CNCC(C)(C)c1nc(-c2ccc(Cl)c(O)c2)c(-c2ccncc2)[nH]1 [TCMDC-140549],-40.13
21,CN1CCN(c2ccnc3ccc(NC(=O)N(C)c4ccc(Cl)c(Cl)c4)cc23)CC1 [TCMDC-139453],8.724
22,Cc1nc2ccc3ccc(CNc4ccc(C#N)cc4)cc3c2c(=O)[nH]1 [TCMDC-137846],-36.65
23,CN1CCC(C(=O)N(Cc2ccc(-c3ccc(CNCCc4ccc(S(C)(=O)=O)cc4)cn3)cc2)Cc2cccc(F)c2)CC1 [TCMDC-141507],85.53
24,CCOc1ccc2c(c1)OC(c1ccccc1)(C(F)(F)F)NC2=O (stereo not drawn) [TCMDC-123632],18.25

row,SMILES,% Inhibition [%]
1,O=C(Cc1ccc(NC(=O)c2ccc(O)c(-c3cccc([N+](=O)[O-])c3)c2)cc1)NCCN1CCCCC1 [TCMDC-140797],2.849
2,CC(=O)Nc1nc(C(=O)Nc2cccc(-c3cccc(-c4nc5c(C)cccc5[nH]4)c3)c2)cs1 [TCMDC-137130],-6.466
3,Cc1cc(NCCC(=O)Nc2ccccc2)nc(NCC2CCCCC2)n1 [TCMDC-134926],-30.27
4,Cn1nc(C(F)(F)F)cc1-c1ccc(C(=O)Nc2ccc3c(c2)CNCC3(C)C)s1 [TCMDC-141916],39.68
5,Cc1[nH]nc2cc(F)c(-c3cc(OC[C@@H](N)Cc4ccccc4)cnc3-c3ccoc3)cc12 [TCMDC-136295],10.29
6,Cc1noc(-c2cccs2)c1C(=O)NC(C)c1cccc2ccccc12 (stereo not drawn) [TCMDC-124788],-15.69
7,COc1cc(NC(=O)C(c2ccc(Cl)cc2)C(C)C)cc(OC)c1 (stereo not drawn) [TCMDC-124823],74.52
8,CCN(Cc1ccc(-c2ccc(C(F)(F)F)cc2)cc1)C(=O)Cn1c(SCc2cccc(F)c2F)cc(=O)c2cc(CN3CCCCC3)ccc21 [TCMDC-141592],106.5
9,O=C(Nc1ccc(-c2ccccc2)cc1)Nc1cccc(Cn2nc(Cl)c(N3CCCNCC3)cc2=O)c1 [TCMDC-141695],3.325
10,COc1cccc(C(O)CNc2ccnc(Nc3cccc(-c4csc(C)n4)c3)n2)c1 (stereo not drawn) [TCMDC-136574],8.83
11,CC(C)CCN=C(N)c1ccc(OCCCCCOc2ccc(C(N)=NCCC(C)C)cc2)cc1 [TCMDC-137618],62.8
12,O=C(/C=C/c1ccc(Cl)c(Cl)c1)N1CCN(C(=O)Nc2cccc(C(F)(F)F)c2)CC1 [TCMDC-135944],-35.14
13,COc1ccc(CC2(c3ccc(F)cc3)N=C(N)N(CCCc3ccccc3)C2=O)cc1 (stereo not drawn) [TCMDC-136462],-20.11
14,Cc1cccc2nc(-c3ccc(-c4ccc(CNCC5CCCO5)cc4)s3)[nH]c12.O=C(O)C(F)(F)F (stereo not drawn) [TCMDC-133101],42.96
15,CC(C)CN(C)c1ncnc2c1nc(-c1cncc(C#N)c1)n2CCNCc1ccccc1 [TCMDC-136555],12.57
16,Cc1cc(NC(=O)c2ccco2)ccc1OC1CCN(Cc2ccccc2)CC1 [TCMDC-133965],12.37
17,O=C(Nc1cccc(C(F)(F)F)c1)NC1CCN(c2ccnc3ccccc23)C1 (stereo not drawn) [TCMDC-133579],-23.57
18,CC(C)C[C@H](NC(=O)c1cc2cc(OCCN3CCNCC3)ccc2o1)C(=O)NC1CC[C@@H](C)N(C(=O)Nc2ccc(Cl)cc2)CC1=O (stereo partly drawn) [TCMDC-133539],8.489
19,COc1ccc(CNC2CCN(C)CC2)cc1-c1ccc(S(=O)(=O)NCc2ccccc2)cc1 [TCMDC-132244],110.3
20,O=S(=O)(NCCN1CCCC1)c1ccc(-c2cccc(CNCc3ccc(F)cc3)c2)s1 [TCMDC-132273],98.81
21,COc1ccc(C2(CNCC(O)c3cccc([N+](=O)[O-])c3)CCCCC2)cc1OC (stereo not drawn) [TCMDC-125753],32.79
22,COc1cccc(C(=O)NCc2cccs2)c1OCc1ccccc1 [TCMDC-141234],8.01
23,C[C@H]1CN(Cc2cccc(-c3cc(CNC(=O)c4cccc(C(=O)c5ccc(Cl)c(Cl)c5)c4)ccc3F)c2)CCN1 [TCMDC-136245],103.5
24,O=C(Nc1ccc(-c2ccc(-c3nc4cc(C(F)(F)F)ccc4[nH]3)s2)cc1)c1ccoc1 [TCMDC-136842],-23.12
